Experimental data from PubChem BioAssay AID651602 (The Scripps Research Institute Molecular Screening Center, 2012).
Where “and” joins values, the source holds several entries; their conditions need not be identical. Equal entries are not always repeated. Hit rate of the full screen: of about 360,000 compounds, about 950 (0.26%) were called active. Cut-off read from the data, not from the text of the source: active = inhibition above about 11%; inactive = the rest. This excerpt belongs to a sample that is enriched for actives.

Assay: reduced absorbance of E. coli cultures with phage – HTS, RecBCD inhibitor project, primary screen (AID 651602)
Settings: growth absorbance, at 11.9 µM, hits give high values
For CC(C)c1ccc(NC(=O)CCN2C(=O)c3ccc([N+](=O)[O-])cc3C2=O)cc1, the inhibition was -0.16% (inactive).
For CN(C)C(=O)N1CCN(C(=O)[C@@H](Cc2ccccc2)NC(=O)[C@H]2O[C@@H](n3ccc(N)nc3=O)[C@H](O)[C@@H]2O)CC1, the inhibition was 1.56% (inactive).
For O=C(COc1cc(Cl)c(Cl)cc1Cl)NCCc1ccccn1, the inhibition was -0.15% (inactive).
For COc1ccc(S(=O)(=O)Nc2ccc3c(c2)C(=O)N([C@H](C)CO)C[C@H](C)[C@@H](CN(C)C)OCCCC[C@H](C)O3)cc1, the inhibition was 2.32% (inactive).
In the case of CCc1ccc(C2=CC(=O)CC(C)(C)C2=O)cc1, the inhibition is reported as 1.83% (inactive).
With CCCCCCCCN1C(=O)[C@@H](CC(=O)NCc2ccc(C)o2)C[C@@]2(C(=O)OC)C1=C[C@H](C(C)(C)C)O[C@@H]2C the inhibition was 4.26% (inactive).
With Cc1cccc(NS(=O)(=O)c2cccc(C(=O)NNC(=O)c3ccccc3O)c2)c1 the inhibition was 5.15% (inactive).
For Cc1ccc(-c2cnc(C(O)c3cc(Cl)cc(Cl)c3)[nH]2)cc1 (stereo not drawn), the inhibition was 17.1% (active).
With COc1ccccc1NC(=S)N1CCN(c2ccc(F)cc2)CC1 the inhibition was 2.7% (inactive).
In the case of O=C(CO/N=C/c1ccccc1O)NNC(=O)c1ccccc1Cl, the inhibition is reported as 0.32% (inactive).
For O=C1[C@@H](c2ccccc2)[C@@H](c2ccccc2)N1c1ccccc1, the inhibition was 1.64% (inactive).
In the case of O=C(N[C@H](C(=O)N1CCC[C@H]1C(=O)NCCc1ccccc1Cl)c1ccccc1)c1ccccc1, the inhibition is reported as 0.16% (inactive).
In the case of CC(=O)C1=C(C)N(Cc2ccccc2)C(=S)NC1c1cccc(Br)c1 (stereo not drawn), the inhibition is reported as 2.19% (inactive).
With CCn1c(=O)cc(SCC(=O)NCc2ccc3c(c2)OCO3)c2ccccc21 the inhibition was 1.95% (inactive).
In the case of O=C1c2ccccc2NC(c2ccc(-c3cccc(Cl)c3)o2)N1O (stereo not drawn), the inhibition is reported as 21% (active).
In the case of CCOc1ccc(C(CCc2ccccc2)NC(=O)c2ccc(OC)c(OC)c2)cc1OCC (stereo not drawn), the inhibition is reported as -0.08% (inactive).
With COc1cccc(-c2cc(CNC(=O)[C@@H](Cc3ccccc3)NC(=O)[C@H]3O[C@@H](n4cnc(C(N)=O)n4)[C@H](O)[C@@H]3O)no2)c1 the inhibition was 2.06% (inactive).
In the case of CCn1cc(C(=O)NCCC(=O)NCCO)c(=O)c2cc3c(cc21)OCO3, the inhibition is reported as 0.08% (inactive).
With COc1ccccc1-c1ccc([C@@H]2C[C@H]3[C@H](CON3C)CN2S(=O)(=O)c2cc(Cl)cc(Cl)c2)cc1 the inhibition was 3.4% (inactive).
In the case of CN(O)C(=S)c1ccccc1, the inhibition is reported as 28.3% (active).
With CCOC(=O)C1=C(CSc2nnnn2C)N(C)C(=O)NC1c1ccccc1 (stereo not drawn) the inhibition was 3.2% (inactive).
For COc1cccc(/C=N/Nc2ncc(C(F)(F)F)cc2Cl)c1O, the inhibition was 24.4% (active).
For O=C(CN1CCN(c2ccc(Cl)cc2)CC1)c1ccccc1, the inhibition was 4.29% (inactive).
For N#Cc1cccc(C(=O)NCC2CCN(C(=O)C(=O)c3cc4ccccc4o3)CC2)c1, the inhibition was 1.78% (inactive).
In the case of O=c1[nH]c(-c2ccccc2)cn1C1CCN(Cc2ccc(-c3nc4ccc(F)cc4nc3-c3ccccc3)cc2)CC1, the inhibition is reported as 0.95% (inactive).
In the case of COc1ccc(N(CC(=O)NC2CCCCC2)S(=O)(=O)c2c(C)[nH]c(=O)[nH]c2=O)cc1, the inhibition is reported as -1.14% (inactive).
With C=CCn1c(=O)c(C(=O)NCc2ccc3c(c2)OCO3)c(O)c2ccccc21 the inhibition was 12.1% (active).
For C=CC1=CCN(S(=O)(=O)C(C)(C)C)[C@@H]1CCO, the inhibition was 1.03% (inactive).
In the case of CCOc1ccc(Cn2nnc(C(=O)Nc3ccc(OC)cc3OC)c2N)cc1, the inhibition is reported as 10.9% (active).
With O=C(CC(O)(C(F)(F)F)C(F)(F)F)Nc1ccc(Cl)c(Cl)c1 the inhibition was 15.6% (active).
In the case of Nc1nc2c(ncn2[C@@H]2O[C@H](C(=O)N[C@H](Cc3ccccc3)C(=O)NCC3CCCCC3)[C@@H](O)[C@H]2O)c(=O)[nH]1, the inhibition is reported as 0.31% (inactive).
With Cc1ccccc1C(=O)N[C@H](C(=O)N1CCC[C@H]1C(=O)NCc1ccccc1)C(C)C the inhibition was -1.25% (inactive).
With CC(=O)N1C[C@@H](CO)[C@@H](N(C)C(=O)C(C)(C)C)C[C@H]1c1ccccc1Br the inhibition was 2.5% (inactive).
For C=CC[C@]12C[C@@]3(O[C@H](c4ccc(C(F)(F)F)cc4)N=C3C[C@H](c3ccc(OC)cc3)[C@H]1C)N(C1CCN(Cc3ccccc3)CC1)C2=O, the inhibition was 6.28% (inactive).
For C=C1c2c(Cl)ccc(O)c2C(O)=C2C(=O)[C@]3(O)C(O)=C(C(N)=O)C(=O)[C@@H](N(C)C)[C@@H]3[C@@H](O)C12 (stereo partly drawn), the inhibition was 102% (active).
In the case of NC(=O)NCCCC(=O)O, the inhibition is reported as 3.55% (inactive).
For CC[C@H]1OC(=O)[C@H](C)[C@@H](O[C@H]2C[C@@](C)(OC)[C@@H](O)[C@H](C)O2)[C@H](C)[C@@H](O[C@@H]2O[C@H](C)C[C@H](N(C)C)[C@H]2O)[C@](C)(O)C[C@@H](C)[C@@H]2N[C@@H](COCCOC)O[C@H]([C@H]2C)[C@]1(C)O, the inhibition was 39.4% (active).
With CCOC(=O)c1ccc(NC(=O)Cn2cnc3cc(C)c(C)cc32)cc1 the inhibition was 18.8% (active).
With O=C(NNS(=O)(=O)Cc1ccccc1)c1ccc([N+](=O)[O-])cc1 the inhibition was 4.99% (inactive).
With CCCN1C(=O)c2[nH]nc(-c3ccccc3)c2C1c1ccccc1 (stereo not drawn) the inhibition was 1.78% (inactive).
In the case of O=C(/C=C/c1ccc(Cl)cc1)Nc1ccc(Br)cn1, the inhibition is reported as -0.92% (inactive).
In the case of Nc1[nH]c(C(=O)c2ccc(Br)cc2)c(-c2ccc3c(c2)OCO3)c1C(=O)NCCc1c[nH]c2ccccc12, the inhibition is reported as -1.27% (inactive).
In the case of Cc1ccc2nc(-c3ccc(CN4CCC(n5cc(-c6ccccc6)[nH]c5=O)CC4)cc3)c(-c3ccccc3)nc2c1, the inhibition is reported as 2.06% (inactive).
For Cc1ccc(C)c(CN2CCC(CNC(=O)C3CCCN(c4ncnc5c4nc4n5CCCCC4)C3)CC2)c1 (stereo not drawn), the inhibition was 3.47% (inactive).
In the case of O=C1Nc2ccccc2C1=NN=Cc1ccco1, the inhibition is reported as -0.54% (inactive).
In the case of CCCCOCC1CN(CCCC)S(=O)(=O)c2c(Oc3ccc(F)cc3)cccc2O1 (stereo not drawn), the inhibition is reported as 5.95% (inactive).
For CCCOc1ccc(Cl)cc1Nc1nc(NCCO)nc(N2CCCC2)n1, the inhibition was 0.63% (inactive).
For Nc1c(C(=O)Nc2ccc3c(c2)OCCO3)nnn1Cc1ccccc1, the inhibition was 5.25% (inactive).
For Cc1nc(NC(=O)C(C)(C)C)sc1[N+](=O)[O-], the inhibition was 0.38% (inactive).
For COc1ccc(SSc2ccc(OC)cc2C(=O)O)c(C(=O)O)c1, the inhibition was 3.45% (inactive).
With Nc1[nH]c(C(=O)c2ccccc2)c(-c2ccc(Cl)cc2Cl)c1C(=O)c1ccccc1 the inhibition was 3.17% (inactive).
With Cc1[nH]c2ccccc2c1CC(=O)Nc1ccc(Nc2cccnc2)c(-c2cccc(Cl)c2)c1 the inhibition was 3.75% (inactive).
With O=C(/C=C/c1ccc([N+](=O)[O-])o1)NNC(=O)c1ccc(F)cc1 the inhibition was 29.6% (active).
With CC[C@H](C)[C@H]1CNC(=O)C(=O)N1CC1CCN(CCc2ccc(OC)c(OC)c2)CC1 the inhibition was 1.03% (inactive).
In the case of C=CCn1c(=O)c(C(=O)Nc2ncccc2O)c(O)c2ccccc21, the inhibition is reported as 3.7% (inactive).
For C/C(=N\Nc1ccc(Cl)nn1)c1ccccc1O, the inhibition was -5.1% (inactive).
In the case of N#Cc1ccc(OCCCN2CCC(C(O)(c3ccccc3)c3ccccc3)CC2)c(F)c1, the inhibition is reported as 0.63% (inactive).
In the case of OC(c1ccc(Cl)cc1)c1ncc(-c2ccc(Cl)cc2)[nH]1 (stereo not drawn), the inhibition is reported as 7.68% (inactive).
For COC(=O)C1=C(C)N(Cc2ccccc2C(F)(F)F)C(=NCc2ccc(OC)cc2)NC1c1cccc(C(F)(F)F)c1 (stereo not drawn), the inhibition was 5.38% (inactive).
With CO/N=C(\C(=O)N[C@@H]1C(=O)N2C(C(=O)O)=C(COC(C)=O)CS[C@H]12)c1csc(N)n1 (stereo in doubt) the inhibition was 101% (active) and 100% (active) and 99.7% (active).
For CCOC(=O)c1ccc(NC(=O)CCn2c(=O)oc3ccccc32)cc1, the inhibition was 1.49% (inactive).
With Cc1cccc(NC(=O)Cn2cc(C(=O)c3ccco3)c3ccccc32)c1 the inhibition was 16.3% (active).
In the case of O=C(/C=C/c1ccc(F)cc1)NC(=S)NNC(=O)c1cccnc1, the inhibition is reported as -5.76% (inactive).
In the case of COC(=O)C1=C(C)N(Cc2ccccc2C(F)(F)F)C(=NCc2ccc(C(F)(F)F)cc2)NC1c1ccc(F)cc1 (stereo not drawn), the inhibition is reported as 7.76% (inactive).
For Cc1cc2c(nc1C)CCCN2C, the inhibition was 1.32% (inactive).
For CN1C(=O)C2CC(O)C(SC3CC4C(=O)N(C)C(=O)C4CC3O)CC2C1=O (stereo not drawn), the inhibition was 5.11% (inactive).
For CCOC(=O)CNC(=O)N(C)[C@H]1C[C@H]2c3[nH]c4c(-c5ccc6c(c5)OCO6)cccc4c3CCN2C(=O)[C@H]1[C@H](C)O, the inhibition was 1.25% (inactive).
In the case of CC(C)[C@H]1COCCS(=O)(=O)N1Cc1ccccc1-c1cccc2c1sc1ccccc12, the inhibition is reported as 2.16% (inactive).
For O=C(NN=Cc1ccccc1O)NN=Cc1ccccc1O, the inhibition was 12.4% (active).
For O=C(NN=Cc1ccco1)C(=O)Nc1ccc(Cl)c([N+](=O)[O-])c1, the inhibition was 1.23% (inactive).
With CC(C)Oc1ccc(/C=N/NC(=O)c2nnn(-c3nonc3N)c2CN(C)C2CCCCC2)cc1 the inhibition was 2.44% (inactive).
For C=CCN=C1NC(c2cccc(C(F)(F)F)c2)C(C(=O)OC)=C(C)N1C (stereo not drawn), the inhibition was 2.4% (inactive).
In the case of Cc1cccc(NC(=O)CCn2c(=O)oc3ccccc32)c1, the inhibition is reported as 0.64% (inactive).
With O=C(Nc1ccc(F)cc1)C1CCN(C(=O)c2ccc([N+](=O)[O-])cc2)CC1 the inhibition was 1.84% (inactive).
In the case of CCN1CCN(C(=O)N[C@@H](C(=O)N[C@@H]2C(=O)N3C(C(=O)O)=C(CSc4nnnn4C)CS[C@H]23)c2ccc(O)cc2)C(=O)C1=O, the inhibition is reported as 103% (active).
In the case of O=C(Nc1ccc(Br)cn1)c1ccc([N+](=O)[O-])o1, the inhibition is reported as 15.1% (active).
With C#CCN([C@@H](C)C(=O)OCC)S(=O)(=O)c1ccc(Br)cc1F the inhibition was 1.36% (inactive).
In the case of COCCNC(=S)N(CCc1c(C)[nH]c2ccc(C)cc12)Cc1cccnc1, the inhibition is reported as 2.3% (inactive).
